From PubChem BioAssay (NCI) come the findings set out here.

About 83,000 compounds went through this panel and 20% of them were active in at least one assay; those are over-represented in the sample as a whole.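 Testing used 96-well plates and a 48-hour single-concentration exposure. Example: -40 means 40% of the starting cells died.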 Unmarked numbers belong to inactive results. Activity calls are given as the source filed them. How the source made its calls: active means growth percent below 10; inactive means the rest.

Holding throughout (experiment): NCI-60 one-dose screen, 48 h (100 = growth as untreated, 0 = no growth, -100 = all killed)
Holding throughout (conditions): 10 µM

The subject of assay [1] is NCI-H23 lung.
The test system of assay [2] is NCI-H226 lung.
In assay [3] the test system is NCI-H322M lung.
Assay [4] relates to HOP-62 NSCLC.
For assay [5], the system named is NCI-H460 lung.
Assay [6] has as its system HOP-92 NSCLC.
Assay [7] relates to NCI-H522 lung.
The subject of assay [8] is A549/ATCC NSCLC.
For assay [9], the system named is 786-0 renal.
Assay [10] relates to COLO 205 colon.
Assay [11] concerns DU-145 prostate.
The test system of assay [12] is MALME-3M melanoma.
For assay [13], the system named is MDA-MB-231 breast.
Assay [14] concerns RXF 393 renal.
For assay [15], the system named is SF-268 CNS.
In assay [16] the test system is SF-295 CNS.
For assay [17], the system named is SF-539 CNS.
Assay [18] relates to UACC-257 melanoma.
The subject of assay [19] is M14 melanoma.
Assay [20] relates to K-562 leukemia.

Take `CCN(CC)CCOc1ccc(C(=C(C)c2ccccc2)c2ccc(OCCN(CC)CC)cc2)cc1`: the growth is 19.9% in assay [1]; 71% in [2]; 31.1% in assay [3]; -44.3% (active) in assay [4]; 4.41% (active) in assay [5]; -21.3% (active) in [6]. Besides, the growth is 3.11% (active) in assay [7]; 15.2% in [8]; -51.6% (active) in [9]; -88.2% (active) in [10]; 41.4% in assay [11]; -100% (active) in assay [12]. The growth in assay [13] was -60.4% (active); in assay [14], -74.5% (active); in assay [15], 11.6%; in [16] it was -63.6% (active); in assay [17] it was -98.1% (active); in assay [18], -83.4% (active). The growth in assay [19] was -53.5% (active).

As to `CCOc1ccc(/C=N/NC(=O)Cn2nc(Cc3ccccc3)c3onc(C)c3c2=O)cc1`, the growth in assay [1] is 37.4%; in assay [2], -19.3% (active); in [3] it was 50.5%; in assay [4] it was -39.3% (active); in assay [5] it was 16.7%; in [6] it was -45.9% (active). Also, the growth in [7] was 11.4%; in assay [8], 11.6%; in assay [9], -51.9% (active); in [11] it was 30.6%; in assay [20], 75%; in assay [12] it was -11.8% (active). In addition, the growth was 9.5% (active) in assay [13]; -9.54% (active) in [15]; 10.8% in assay [16]; -47.2% (active) in assay [17]; 66.2% in assay [18]; 57.6% in assay [19].

As for `CN1CCN(Cc2ccc(C(=O)Nc3cccc(Nc4ccc5c(O)cccc5n4)c3)cc2C(F)(F)F)CC1`, the growth in assay [1] is -69.8% (active); in assay [2] it was 41.3%; in assay [3], -18.6% (active); in assay [4], -47.2% (active); in assay [5], -18.5% (active); in assay [6], -37.3% (active). For the same compound, the growth was -83.9% (active) in assay [7]; -14.2% (active) in [8]; -55.9% (active) in [9]; -1.97% (active) in assay [11]; 8.33% (active) in [20]; -95.9% (active) in assay [12]. For the same compound, the growth is -59.5% (active) in assay [13]; 2.2% (active) in assay [15]; -69.3% (active) in assay [16]; -91.5% (active) in [17]; -78.7% (active) in assay [18]; -87.3% (active) in [19].

Regarding `Cc1ccc(/C=C/C(=O)c2ccc(NC(=O)CSc3nnc(-c4c[nH]c5ccccc45)n3-c3ccccc3)cc2)c(C)c1`, the growth in assay [1] was -1.3% (active); in assay [2], 33.1%; in assay [3], 75.8%; in assay [4], 99.4%; in [5] it was -35.8% (active); in assay [6] it was 76.8%. Moreover, the growth was 25% in assay [7]; 54.3% in assay [8]; 65.8% in [9]; 41.1% in [11]; 35.4% in [20]; -71.7% (active) in assay [12]. Besides, the growth in assay [13] was 21.9%; in [15], 72.3%; in assay [16] it was 66.1%; in assay [17] it was -95.3% (active); in assay [18] it was 90.2%; in assay [19], 53.5%.

`COc1cc2c3c(n(CCCNC(C)C)c(=O)c2cc1OC)-c1nc2c(cc1C3=O)OCO2`: the growth in [1] is 16.5%; in assay [2] it was -32.2% (active); in assay [3] it was 60.3%; in [4], 5.84% (active); in assay [5], -74.2% (active); in [6], 66.5%. The growth in assay [7] was 50.9%; in assay [8], -62.8% (active); in assay [9], -78.3% (active); in assay [11], 8.46% (active); in assay [20], 2.95% (active); in assay [12], -92.3% (active). Moreover, the growth was -90.5% (active) in assay [13]; -72.5% (active) in assay [15]; 11.7% in assay [16]; -6.71% (active) in [17]; -30.4% (active) in [18]; -48.8% (active) in assay [19].

As to `Cc1cc(C)nc(/N=C(\N)Nc2ccc(S(=O)(=O)Nc3nc(C)cc(C)n3)cc2)n1`, the growth in assay [1] is 104%; in assay [2] it was 102%; in assay [3] it was 106%; in [4], 104%; in assay [5], 116%; in assay [6], 117%. In addition, the growth is 98.4% in [7]; 106% in assay [8]; 111% in assay [9]; 116% in assay [11]; 102% in [20]; 110% in [12]. For the same compound, the growth in assay [13] is 105%; in assay [15] it was 106%; in assay [16], 98%; in assay [17], 102%; in [18], 108%; in assay [19], 111%.

For `CC(=C(c1ccc(OCCN2CCCCC2)cc1)c1ccc(OCCN2CCCCC2)cc1)c1ccccc1`, the growth in [1] was 47.2%; in [2] it was 82.4%; in [3] it was 60.9%; in assay [4], 10.4%; in [5] it was 41.6%; in [6], 8.69% (active). Besides, the growth in assay [7] is 64.8%; in assay [8], 33.3%; in assay [9], -35.8% (active); in assay [10], -83.9% (active); in [11], 62.5%; in [12] it was -99.9% (active). Moreover, the growth in assay [13] is 4.97% (active); in assay [14] it was -66.2% (active); in assay [15], 34.5%; in [16], -57.2% (active); in [17], -93.3% (active); in assay [18], -78.9% (active). The growth in assay [19] was -47.2% (active).

Regarding `CCCCCCCCCCCCCCCCCCCC(=O)NCCc1c[nH]c2ccc(OC(=O)NOCCOCCOCCOCCOCCOCCOCCOCCOCCOCCOCCOCCOCCOCCOCCOCCOCCOCCOCCOCCOCCOCCOC)cc12`, the growth in [1] is 9.6% (active); in [2], -23.3% (active); in [3], -8.92% (active); in assay [4], -30.7% (active); in assay [5], 16%; in assay [6] it was -17.5% (active). Besides, the growth in assay [7] was -83.4% (active); in [8], 8.54% (active); in assay [9], 35.4%; in assay [11], 21.4%; in assay [20], 8.69% (active); in assay [12] it was 8.02% (active). Further, the growth is -74.1% (active) in [13]; 12% in assay [14]; 16.5% in [15]; -28.5% (active) in assay [16]; -13.8% (active) in [17]; 6.88% (active) in [18]. Further, the growth in assay [19] is -18.8% (active).
